Only some compounds are listed: those with a hit (about 9.4% of all), similar ones and a draw of the others.
ELG1 DNA repair: ELG1-dependent DNA repair inhibition | 330,000 tested, 2.3% active | AID 504467 | Potency, µM (highest dose often 46.1 µM), for inactives: at the top dose activity change, negative = inhibition, most hits filed as inhibitors | HEK293T ELG1-luciferase reporter, luminescence, 16 h; DNA damage induced by 5-fluorouridine; further: on the % scale 0 is the no-effect control and ±100 the full control effect; nearly all actives have a fitted effect of over 55% in size
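Luminescence from the luciferase reporter, measured 30 min after ONE-Glo reagent at room temperature, was the read-out. Beforehand, 2,000 cells per well were exposed for 16 hr at 37 °C to 5-fluorouridine together with compound or vehicle.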
SMN2 splice up: increases expression of the SMN2 splice variant | AID 1458 | 210,000 tested, 2.8% active | Potency, µM (series often up to 46.1 µM), without a hit: top-dose activity change, positive = activation, usual class: activators | HEK293 SMN2-luciferase splicing reporter, luminescence, 30-36 h; further: % of control where 0% means no effect; nearly all actives have a fitted effect of over 55% in size
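HEK293 cells carry an SMN2 minigene-luciferase reporter in which exon 7 inclusion puts luciferase in frame. Cells were seeded at 2000 cells/well, attached for 10-12 hours, then exposed to compounds for 30-36 hours at 37C before ONE-Glo luminescence.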
Rab9 prom act: activates the Rab9 promoter. Huh7 Rab9 promoter-luciferase reporter, luminescence, 24 h. Potency, µM (doses to about 9.22 µM), inactives show at the highest dose activation, negative = inhibition, actives largely listed as activators. 320,000 tested, 2.8% active. AID 485297; further: % of control where 0% means no effect; nearly all actives have a fitted effect of over 60% in size
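Quantitative HTS format; Huh7 Rab9-luciferase reporter cells (1500/well) receive compound 2 h post-plating, incubate 24 h at 37 °C, then get luciferase reagent for 10 min before luminescence reading.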
NPC1 prom act: activators of NPC1 promoter | 320,000 tested, 2.4% active | Huh7 NPC1 promoter luciferase reporter, 24 h | Potency, µM (titrated, usually from 9.22 µM), inactives show top-dose activation, usual class: activators | AID 485313; further: % of control where 0% means no effect; nearly all actives have a fitted effect of over 60% in size
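Quantitative HTS used a cell-based reporter: Huh7 cells stably bearing the NPC1 promoter upstream of luciferase were treated with compounds for 24 h, and promoter activation was read as luminescence.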
FLuc modulator: counter-screen for miR-21 project: firefly luciferase inhibitors or activators | purified FLuc, Km substrates, luminescence inhibition | Potency, µM (doses to about 57.5 µM), for the others: top-dose activity change, negative = inhibition, most hits filed as inhibitors | 360,000 tested, 6.9% active;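 further: plate controls were vehicle for no effect and reference inhibitor for full effect; nearly all actives have a fitted effect of over 55% in size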
Target sequence (P08659 whole entry, looked up): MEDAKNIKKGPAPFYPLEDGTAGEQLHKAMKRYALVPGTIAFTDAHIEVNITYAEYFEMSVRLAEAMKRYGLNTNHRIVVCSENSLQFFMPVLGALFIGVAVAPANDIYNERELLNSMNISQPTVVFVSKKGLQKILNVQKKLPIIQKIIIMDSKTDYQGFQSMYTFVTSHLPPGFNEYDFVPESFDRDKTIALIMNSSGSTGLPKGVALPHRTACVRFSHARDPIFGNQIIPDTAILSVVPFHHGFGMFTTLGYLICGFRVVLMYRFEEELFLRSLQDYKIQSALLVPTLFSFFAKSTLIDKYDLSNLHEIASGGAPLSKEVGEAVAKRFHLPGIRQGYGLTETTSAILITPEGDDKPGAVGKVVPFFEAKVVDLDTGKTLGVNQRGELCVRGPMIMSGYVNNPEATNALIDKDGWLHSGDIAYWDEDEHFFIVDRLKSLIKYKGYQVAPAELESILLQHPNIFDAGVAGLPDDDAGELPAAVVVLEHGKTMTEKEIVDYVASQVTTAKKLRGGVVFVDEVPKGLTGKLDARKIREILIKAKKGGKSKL
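Biochemical qHTS of compounds, final roughly 60 µM downward over six points, against 10 nM purified firefly luciferase using Km concentrations of substrates (10 uM D-luciferin, 10 uM ATP) in Tris acetate pH 7.5 buffer; luminescence output.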
ELG1 genotox: induces genotoxicity in HEK293T cells with luciferase-tagged ELG1 | HEK293T ELG1-luciferase reporter, luminescence, 16 h | Potency, µM (top dose mostly 46 µM), without a hit: at the top dose activity change, positive = activation, most hits filed as activators | 330,000 tested, 1.3% active; further: % of control where 0% means no effect; nearly all actives have a fitted effect of over 60% in size
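Quantitative HTS format in 1536-well plates. HEK293T ELG1-luciferase reporter cells receive test compound and are incubated 16 hr at 37 °C, 5% CO2; ONE-Glo added, 30 min room temperature, then luminescence read.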
ELG1 FLuc counter: luciferase inhibition in cell-free luciferin readout for ELG1 hits; AID 624247; Potency, µM (top dose mostly 46.1 µM), without a hit: at the highest dose activity change, negative = inhibition, hits mostly inhibitors; 350 tested, 3% active; cell-free firefly luciferase luminescence counter-screen, ViewLux; shares compounds with ELG1 DNA repair; further: on the % scale 0 is the no-effect control and ±100 the full control effect
ELG1 Luc conf: inhibits ELG1-dependent DNA repair in HEK293T cells, confirmed; 670 tested, 68% active; Potency, µM (titrated, usually from 46.1 µM), without a hit: at the highest dose activity change, negative = inhibition, usual class: inhibitors; shares compounds with ELG1 DNA repair; AID 624248; HEK293T ELG1-luciferase levels, luminescence; cells co-treated with 5-fluorouridine; further: on the % scale 0 is the no-effect control and ±100 the full control effect; nearly all actives have a fitted effect of over 55% in size
ELG1-Luc MMS: inhibits ELG1-dependent repair under MMS stimulation in HEK293T cells | 670 tested, 53% active | Potency, µM (top dose mostly 46.1 µM), without a hit: top-dose activity change, negative = inhibition, usual class: inhibitors | shares compounds with ELG1 DNA repair | HEK293T luciferase-tagged ELG1 level, MMS stimulated; further: on the % scale 0 is the no-effect control and ±100 the full control effect; nearly all actives have a fitted effect of over 60% in size
ELG1 5-FU: confirmation of ELG1 repair inhibitors: viability with 5FU; shares compounds with ELG1 DNA repair; cell viability with 5-FU, ELG1-dependent repair; Potency, µM (top dose mostly 46.1 µM), inactives show at the highest dose activity change, negative = viability loss, hits mostly cytotoxic; 670 tested, under 10 active; AID 624250;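 further: ELG1-luc HEK293T cells cotreated with 5-fluorouridine at 10 µM final; viability measured 16 h after compound addition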
ELG1 MMS cell: confirmation of ELG1 repair inhibitors: viability with MMS | shares compounds with ELG1 DNA repair | Cell viability with MMS, ELG1-dependent DNA repair | Potency, µM (series often up to 46.1 µM), for inactives: at the top dose activity change, negative = viability loss, hits mostly cytotoxic | 670 tested, 33% active | AID 624251;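 further: ELG1-luc HEK293T cells co-treated with 10 µM MMS; viability read 16 h after compound addition; on the % scale 0 is the no-effect control and ±100 the full control effect; nearly all actives have a fitted effect of over 60% in size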
Cell viab unstim: unstimulated viability counter-screen for ELG1 repair hits | 900 tested, 8% active | Potency, µM (titrated, usually from 45.9 µM), for inactives: top-dose activity change, negative = loss of viability, hits mostly cytotoxic | shares compounds with ELG1 DNA repair | cell viability counter-screen, unstimulated, luminescence | AID 624252;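 further: compound exposure lasted 16 hours before reading; on the % scale 0 is the no-effect control and ±100 the full control effect; nearly all actives have a fitted effect of over 55% in size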
FLuc enzyme: counter-screen for ELG1 repair inhibitors: firefly luciferase inhibition | purified firefly luciferase, luminescence counter-screen | Potency, µM (series often up to 57.5 µM), for the others: at the top dose activity, negative = inhibition, actives largely listed as inhibitors | 350 tested, 10% active | shares compounds with ELG1 DNA repair; further: on the % scale 0 is the no-effect control and ±100 the full control effect
* marks the source's active call; other numbers are inactive results; ? = inconclusive; nt = not tested or not shown; [ ] = remark or other dose. The call rests on the fitted dose curve; in most records, active means well fitted curve in the direction sought with a large enough effect; inconclusive means small, poorly fitted or top-dose-only effect, or another doubt; inactive means no such curve, though single readings can be large; an effect the other way counts as inactive or inconclusive. Potency means the concentration at half of the fitted maximal effect.

SMILES	ELG1 DNA repair	SMN2 splice up	Rab9 prom act	NPC1 prom act	FLuc modulator	ELG1 genotox	ELG1 FLuc counter	ELG1 Luc conf	ELG1-Luc MMS	ELG1 5-FU	ELG1 MMS cell	Cell viab unstim	FLuc enzyme
Cc1c(C(=O)NCc2ccco2)oc2ccc(S(=O)(=O)N3CCC4(CC3)OCCO4)cc12	3.3µM*	-14%	-5%	-5%	-2%	-7%	63%	4.5µM*	-12%	?	-11%	?	0%
COc1ccc(OCCCC(=O)Nc2ccc3c(c2)OCCO3)cc1	?	?	-5%	-3%	-18%	0%	nt	nt	nt	nt	nt	nt	nt
CC(C)(C)OC(=O)NCc1ccc(NC(=O)c2nc[nH]c2C(=O)NCCCNC(=O)c2[nH]cnc2C(=O)Nc2ccc(CNC(=O)OC(C)(C)C)cc2)cc1	1.8µM*	nt	nt	nt	nt	1%	nt	2.2µM*	13µM*	?	25µM*	?	nt
O=C1CCC[C@@H]2Cc3nc4cc5c(cc4cc3[C@@H]3CCN1[C@H]23)OCO5	nt	nt	nt	nt	nt	nt	nt	nt	nt	nt	nt	?	nt
Brc1ccc(-c2ccc(CNCCSc3nnnn3-c3ccccc3)o2)cc1	nt	-35%	nt	nt	2%	nt	nt	nt	nt	nt	nt	nt	nt
CC1=C(C(=O)OCc2ccc3c(c2)OCO3)C(c2ccc(F)cc2)NC(=O)N1 (centres undefined)	1.3µM*	-46%	-15%	-23%	-1%	-12%	?	0.89µM*	4.5µM*	-1%	?	?	-7%
COc1cccc(CNCCSc2nnnn2C)c1OCc1ccccc1F	nt	-22%	nt	nt	-7%	nt	nt	nt	nt	nt	nt	nt	nt
O=C(NC1CCCC1)c1cc(-c2cccs2)on1	?	?	2µM*	1.6µM*	4.8µM*	9.2µM*	nt	nt	nt	nt	nt	-12%	nt
COc1ccccc1NC(=O)CCNS(=O)(=O)c1ccc2c(c1)CCCC(=O)N2	nt	nt	nt	nt	-7%	nt	nt	nt	nt	nt	nt	nt	nt
CCOC(=O)c1sc2ccccc2c1S(=O)(=O)Nc1c(C)cccc1C	nt	nt	nt	nt	-3%	nt	nt	nt	nt	nt	nt	nt	nt
O=C(NCc1ccccc1)c1ccc(CSc2nc3cccnc3n2Cc2cccc(F)c2)cc1	nt	nt	nt	nt	-4%	nt	nt	nt	nt	nt	nt	nt	nt
Cn1c(=O)c2[nH]c(CN(Cc3ccccc3)Cc3ccccc3)nc2n(C)c1=O	4.1µM*	-42%	2%	-1%	1%	-10%	nt	7.9µM*	?	-9%	?	?	nt
CN1CCN(c2nc(-c3ccncc3)nc3ccccc23)CC1	-16%	2%	-2%	0%	3%	10%	18%	?	?	-16%	-5%	?	0%
CCOc1cc2sc(N3CCC(C(=O)Nc4ccccc4Cl)CC3)nc2cc1Br	nt	?	nt	nt	0%	nt	nt	nt	nt	nt	nt	nt	nt
O=C1c2ccccc2C(=O)c2c(NCCc3ccc(O)cc3)ccc(NCCc3ccc(O)cc3)c21	nt	nt	-43%[46.1 µM]	-40%[46.1 µM]	nt	nt	nt	nt	nt	nt	nt	nt	nt
O=C(NOCc1ccccc1)c1ccccc1	?	nt	1.8µM*	3.2µM*	6µM*	6.5µM*	nt	nt	nt	nt	nt	-12%	nt
Cc1nn(C)c(C)c1/C=C/C(=O)c1ccc(Cl)cc1Cl	4.1µM*	-92%	-17%	-17%	-19%	-19%	nt	5%	1.6µM*	-5%	2.2µM*	?	nt
CCn1c(SCC(=O)N2CC(C)OC(C)C2)nc2c([nH]c3ccccc32)c1=O (centres undefined)	3.3µM*	nt	2%	1%	-4%	-2%	nt	10µM*	-5%	?	20%	6%	nt
CN=C1SC(CC(=O)Nc2ccccc2F)C(=O)N1/N=C/c1ccc(O)c(OC)c1 (centres undefined)	2.9µM*	11%	-4%	8%	-19%	-1%	nt	14µM*	12%	?	0%	?	nt
CCN1CCN(Cc2c(O)ccc3c2O/C(=C\c2ccc(C)cc2)C3=O)CC1	-27%	-1%	-2%	-12%	?	-2%	nt	nt	nt	nt	nt	nt	nt
O=C(Nc1nccs1)c1cccc(N2C(=O)C3C4C=CC(C4)C3C2=O)c1 (centres undefined)	-21%	-8%	1%	1%	-23%	-5%	nt	nt	nt	nt	nt	nt	nt
COc1cc(OC)c(C2Nc3ccccc3-c3nnc(SCc4ccccc4)nc3O2)cc1OC (centres undefined)	nt	1%	nt	nt	?	nt	nt	nt	nt	nt	nt	nt	nt
Cc1nn(-c2ccccc2)c(N2CCCC2)c1/C=N/NC(=O)c1cc(-c2ccccc2)nc2ccccc12	3.7µM*	7%	-8%	-3%	-3%	-11%	nt	7.9µM*	?	-6%	-8%	?	nt
Cc1cc(C(=O)NNc2ccc(F)cc2)no1	2.9µM*	nt	1%	10%	1%	9%	nt	-5%	19%	-8%	-2%	1%	nt
CNC(=O)c1cc(-c2cccs2)on1	nt	nt	nt	nt	nt	nt	nt	nt	nt	nt	nt	-6%	nt
CC(C)(C)OC(=O)NCc1ccc(NC(=O)c2nc[nH]c2C(=O)NCCCCNC(=O)c2[nH]cnc2C(=O)Nc2ccc(CNC(=O)OC(C)(C)C)cc2)cc1	0.92µM*	nt	nt	nt	nt	12%	?	1.1µM*	1.3µM*	-8%	?	?	1%
